The text below walks through data of PubChem BioAssay.

Molecules are shown by their SMILES. Active and inactive are the calls of the source.

Assay [1] can be described thus: compound effects on lung adenocarcinoma cell viability – A549, calcein-AM fluorescence, 48 h, basal, profiling panel (AID 1162). Further: test concentration not given here. Conditions: higher = more signal.
Assay [2] in a line: compound effects on differentiated 3T3-L1 adipocyte viability – cell-based, 3T3-L1 adipocytes, calcein-AM fluorescence, 48 h, basal, profiling panel (AID 1163). Further: test concentration not given here. Conditions: 3T3-L1 adipocytes viability, higher = more signal.
The nature of assay [3]: compound effects on hepatocellular carcinoma cell viability – HepG2, calcein-AM fluorescence, 48 h, basal, profiling panel (AID 1164). Further: test concentration not given here. The note with it: higher = more signal.
Assay [4] in a line: compound effects on multiple myeloma cell viability – MM1S, calcein-AM fluorescence, 48 h, basal, profiling panel (AID 1165). Further: test concentration not given here. Conditions: higher = more signal.
Assay [5] in a line: calcein-AM signal in unstimulated myeloma cells – cell-based, calcein-AM fluorescence, 48 h, PK04 Diversity Set, profiling panel (AID 1166).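 Further: cells grown under basal conditions without added stimulus; test concentration not given here.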 Conditions: RPMI8226 myeloma viability, higher = more signal.
A short description of assay [6]: JC-1 mitochondrial signal, unstimulated HepG2 cells – cell-based, JC-1 fluorescence, 24 h, 100 nL compound, profiling panel (AID 1167). Further: test concentration not given here. Conditions: HepG2 mitochondrial potential, higher = more signal.
A short description of assay [7]: JC-1 mitochondrial signal, unstimulated adipocytes – cell-based, JC-1 fluorescence, 3T3-L1 adipocytes, 24 h, 100 nL compound, profiling panel (AID 1168). Further: test concentration not given here. Conditions: JC-1 mitochondrial fluorescence, higher = more signal, called active from +8 up or from −8 down.
Assay [8] is described as follows: JC-1 mitochondrial signal, unstimulated myeloma cells – cell-based, JC-1 fluorescence, RPMI8226, 24 h, 100 nL compound, profiling panel (AID 1169). Further: test concentration not given here. Conditions: JC-1 mitochondrial potential fluorescence, higher = more signal.
The nature of assay [9]: JC-1 mitochondrial signal, unstimulated MM1S myeloma – cell-based, JC-1 fluorescence, 24 h, 100 nL compound, profiling panel (AID 1170). Further: test concentration not given here. Conditions: MM1S mitochondrial potential, higher = more signal.
Assay [10] can be described thus: resazurin metabolic signal in A549 cells – cell-based, resazurin fluorescence, 24 h, PK04 Diversity Set, profiling panel (AID 1171). Further: test concentration not given here. Conditions: A549 viability, higher = more signal, called active from +8 up or from −8 down. For orientation: Resazurin is reduced to fluorescent resorufin, in cell work by metabolically active cells.
The nature of assay [11]: resazurin metabolic signal in HepG2 cells – cell-based, resazurin fluorescence, 24 h, PK04 Diversity Set, profiling panel (AID 1172). Further: test concentration not given here. Conditions: HepG2 viability, higher = more signal.
Assay [12] can be described thus: budding yeast growth changes without added modifier – OD600, strain BY4716, 24 h, basal condition, primary screen (AID 1173). The note with it: S. cerevisiae BY4716 growth, OD600, 24 h; higher = more signal, called active from +8 up or from −8 down.
The nature of assay [13]: viability profiling in MM1S myeloma cells – cell-based, resazurin fluorescence, basal, 24 h, PK04 Diversity Set, profiling panel (AID 1174). Further: test concentration not given here. Conditions: higher = more signal, called active from +8 up or from −8 down.
For assay [14], the target named is Dihydroorotate dehydrogenase (quinone), mitochondrial (Plasmodium falciparum (isolate 3D7)) (UniProt Q08210). Description: inhibition of P. falciparum DHODH – biochemical, C-terminal His tag, absorbance 600 nm, primary screen (AID 1175).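 Further: recombinant parasite enzyme with a five histidine tag at its C terminus; test concentration not given here.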 The note with it: PfDHODH enzyme, DCIP absorbance 600 nm; higher = more signal, called active from +8 up or from −8 down.
Assay [15] can be described thus: growth modulation of vineyard yeast isolate – strain RM11-1a, OD600, basal, 24 h, primary screen (AID 1177).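 Further: cultures grown under basal conditions with no added stressor; test concentration not given here.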 The note with it: S. cerevisiae RM11-1a growth, OD600, 24 h; higher = more signal, called active from +8 up or from −8 down.
The nature of assay [16]: growth of efflux-deficient E. coli DRC39 – strain DRC39, OD650, 24 h, E. coli filamentation inducers, primary screen (AID 1178).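 Further: growth measured as culture turbidity by optical density at 650 nm; test concentration not given here.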 The note with it: E. coli DRC39 acrAB, higher = more signal, called active from +8 up or from −8 down.
Assay [17] is described as follows: growth of efflux-deficient E. coli DRC39 – strain DRC39, OD650, 48 h, E. coli filamentation inducers, primary screen (AID 1179).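 Further: screen aims at cell division blockers that make cells filament.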 The note with it: E. coli DRC39 delta-acrAB growth, higher = more signal, called active from +8 up or from −8 down.
Assay [18] is described as follows: viability profiling in RPMI8226 myeloma cells – cell-based, resazurin fluorescence, basal, 24 h, PK04 Diversity Set, profiling panel (AID 1180).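 Further: RPMI8826 multiple myeloma cell line at 5000 cells per well; test concentration not given here.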 Conditions: higher = more signal.
The target of assay [19] is E3 ubiquitin-protein ligase XIAP (Homo sapiens) (UniProt P98170). As to the kind of experiment: small molecules binding XIAP protein – biophysical, small-molecule microarray, fluorescence 635 nm, primary screen (AID 1181).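 Further: score merges 667 nm emission and signal to noise over triplicate slides.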 Conditions: higher = more signal.
Chain of E3 ubiquitin-protein ligase XIAP (Homo sapiens) (P98170 whole entry, looked up): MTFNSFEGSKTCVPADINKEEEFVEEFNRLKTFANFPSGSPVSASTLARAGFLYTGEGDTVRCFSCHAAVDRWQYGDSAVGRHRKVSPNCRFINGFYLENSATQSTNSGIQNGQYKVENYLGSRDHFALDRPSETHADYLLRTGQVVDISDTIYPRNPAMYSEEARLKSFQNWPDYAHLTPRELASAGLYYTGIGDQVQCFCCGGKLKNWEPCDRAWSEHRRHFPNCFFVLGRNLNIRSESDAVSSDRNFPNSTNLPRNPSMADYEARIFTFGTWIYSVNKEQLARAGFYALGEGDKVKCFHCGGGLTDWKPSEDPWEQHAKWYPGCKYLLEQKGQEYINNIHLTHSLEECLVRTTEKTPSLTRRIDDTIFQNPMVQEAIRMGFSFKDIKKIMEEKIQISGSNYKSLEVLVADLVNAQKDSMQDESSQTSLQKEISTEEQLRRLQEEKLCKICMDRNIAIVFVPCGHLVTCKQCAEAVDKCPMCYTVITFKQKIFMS

Chain of Dihydroorotate dehydrogenase (quinone), mitochondrial (Plasmodium falciparum (isolate 3D7)) (Q08210 whole entry, looked up): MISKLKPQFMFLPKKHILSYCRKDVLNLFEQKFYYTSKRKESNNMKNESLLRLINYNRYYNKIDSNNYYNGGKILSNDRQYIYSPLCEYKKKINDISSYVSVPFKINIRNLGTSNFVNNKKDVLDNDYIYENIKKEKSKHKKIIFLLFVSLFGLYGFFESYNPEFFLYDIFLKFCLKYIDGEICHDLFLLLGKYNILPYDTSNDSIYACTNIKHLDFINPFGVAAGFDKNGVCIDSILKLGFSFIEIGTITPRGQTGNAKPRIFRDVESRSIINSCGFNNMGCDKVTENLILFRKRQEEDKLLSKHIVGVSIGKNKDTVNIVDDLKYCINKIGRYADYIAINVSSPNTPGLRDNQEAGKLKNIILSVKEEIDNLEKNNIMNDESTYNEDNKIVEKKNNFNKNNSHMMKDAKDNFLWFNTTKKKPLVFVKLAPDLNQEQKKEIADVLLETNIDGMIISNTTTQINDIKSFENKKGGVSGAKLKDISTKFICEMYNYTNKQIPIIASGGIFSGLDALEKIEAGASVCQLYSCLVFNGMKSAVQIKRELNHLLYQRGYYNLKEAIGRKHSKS

Turning to `C/C(=N\O)C(=O)NCCCCCNC(=O)OCc1ccccc1`, the z-score in assay [1] is 1.3; in assay [2], 0.895; in assay [3], 0.206; in assay [4], 0.476; in assay [5], 0.239; in [6], 1.09. Further, the z-score in assay [7] was 0.334 (inactive); in assay [8] it was -0.561; in [9], 1.24; in [10], 0.707 (inactive); in assay [11] it was 1.09; in assay [12], -2.13 (inactive). The z-score is -0.158 (inactive) in [13]; -0.608 (inactive) in [15]; 2.59 (inactive) in [16]; 1.43 (inactive) in assay [17]; 0.73 in assay [18]. Also, the results for the composite z-score in assay [14] and in assay [19] were -0.4 (inactive) and -0.258, respectively.

`CN1C2C=C(c3ccc(CO)cc3)C(C3C(=O)N(C(N)=O)C(=O)C32)C1c1cccs1` (stereo unspecified): the z-score in [1] is 0.555; in assay [2], 1.64; in assay [3] it was -0.542; in assay [4], 0.31; in assay [5], 1.07; in assay [6], 0.171. The z-score in assay [7] was 0.497 (inactive); in [8], -0.21; in [9], 0.491; in [10] it was 0.567 (inactive); in [11], 0.935; in assay [12] it was -1.28 (inactive). Also, the z-score in [13] was 1.05 (inactive); in assay [15], 1.19 (inactive); in assay [16], 1.09 (inactive); in assay [17], 0.798 (inactive); in assay [18], 0.898. The composite z-score in assay [14] was 0.683 (inactive); in assay [19] it was -0.337.

As to `CC(=O)NCCCC[C@@H]1NC(=O)[C@@H]2C[C@H](C(=O)NCCCCCCN(C)C)[C@H](c3ccc(O)cc3)N2C1=O`, the z-score was -0.378 in assay [1]; 1.28 in assay [2]; -1.04 in assay [3]; -0.365 in [4]; 0.495 in [5]; 1.43 in assay [6]. Besides, the z-score in assay [7] is 0.957 (inactive); in [8], 0.641; in assay [9], 0.925; in assay [10] it was 0.318 (inactive); in [11] it was 0.478; in assay [12], -0.574 (inactive). Further, the z-score is 1.12 (inactive) in assay [13]; 0.662 (inactive) in assay [15]; 0.325 (inactive) in [16]; 0.249 (inactive) in [17]; 0.912 in [18]. The composite z-score in assay [14] was 0.266 (inactive); in [19] it was 0.103.

As to `CO[C@]12C=C(Br)[C@@H](C[C@@H]1c1ccccc1)[C@@]1(CO1)C2=O`, the z-score was -1.08 in assay [1]; 1.18 in assay [2]; -1.08 in [3]; -2.34 in assay [4]; -1.62 in assay [5]; -0.143 in [6]. The z-score in assay [7] is 1.12 (inactive); in assay [8], -0.376; in assay [9], 0.0484; in [10], -0.446 (inactive); in [11], 0.418; in assay [12] it was -5.19 (inactive). Besides, the z-score in assay [13] is 0.0036 (inactive); in [15], -0.123 (inactive); in assay [16], 2.39 (inactive); in assay [17], 1.29 (inactive); in assay [18], 0.63. Moreover, the composite z-score in [14] is 1.03 (inactive); in assay [19], -0.142.

In the case of `CCOC(=O)C[C@H]1[C@H](OC(=O)c2ccccc2-c2ccccc2)[C@@H](NC(=O)C2CCCCC2)c2cc(OCCCO)ccc2N1C(=O)c1ccccc1`, the z-score in [1] is -0.675; in [2], 1.22; in assay [3] it was -0.294; in [4], -0.402; in [5], -1.33; in [6] it was 3.59. For the same compound, the z-score in [7] is 0.75 (inactive); in assay [8], -0.545; in assay [9], 0.109; in [10], -0.0403 (inactive); in assay [11], -0.206; in [12], -0.686 (inactive). Besides, the z-score in assay [13] was 0.609 (inactive); in assay [15], 1.33 (inactive); in [16] it was 2.32 (inactive); in assay [17], 1.37 (inactive); in [18], 0.737. The results for the composite z-score in assay [14] and in assay [19] were 0.684 (inactive) and -0.0351, respectively.

Turning to `CCOC(=O)C[C@H]1[C@H](OC(=O)c2cc3ccccc3oc2=O)[C@@H](NC(=O)c2ccc3ccccc3c2)c2cc(OCCCO)ccc2N1C(=O)c1ccc2ccccc2n1`, the z-score is 0.418 in assay [1]; 1.48 in assay [2]; -0.0664 in [3]; 0.555 in assay [4]; 0.167 in assay [5]; 0.158 in [6]. In addition, the z-score in assay [7] is -0.0237 (inactive); in assay [8] it was -0.233; in assay [9] it was 0.197; in assay [10] it was -0.194 (inactive); in assay [11], 0.272; in assay [12], -2.13 (inactive). For the same compound, the z-score in assay [13] is 0.0578 (inactive); in [15] it was -1.06 (inactive); in [16] it was 2.52 (inactive); in assay [17], 1.23 (inactive); in assay [18], -0.536. The composite z-score in assay [14] is -0.172 (inactive); in assay [19], -0.0454.

Take `CCC(=O)[C@]12O[C@@]3([C@@H]4C(=O)OCC[C@@H]41)N(Cc1ccccc1)C(C)=C(C(=O)OC)[C@@H](c1ccccc1)N3C2=O`: the z-score in assay [1] is 0.997; in assay [2], 0.873; in assay [3], -0.356; in assay [4], 0.0552; in [5], 1.08; in [6], 0.499. Moreover, the z-score is 0.995 (inactive) in assay [7]; -0.752 in assay [8]; -0.226 in assay [9]; 0.26 (inactive) in [10]; 0.859 in assay [11]; -2.74 (inactive) in [12]. For the same compound, the z-score in assay [13] is 0.83 (inactive); in [15], -0.704 (inactive); in assay [16], -0.101 (inactive); in [17], -0.0892 (inactive); in assay [18] it was 0.95. The composite z-score in [14] is 0.0379 (inactive); in assay [19], 0.0289.

Consider `C=CCc1cccc([C@H]2N[C@H](C(=O)O)CC[C@@H]2C)c1`, for which the z-score is 0.382 in assay [1]; 0.624 in [2]; -0.484 in assay [3]; -0.543 in [4]; 0.665 in assay [5]; 0.489 in assay [6]. Further, the z-score is -0.0728 (inactive) in [7]; 0.602 in assay [8]; 0.345 in assay [9]; 0.553 (inactive) in assay [10]; 0.615 in assay [11]; 0.182 (inactive) in assay [12]. Besides, the z-score in assay [13] is 0.948 (inactive); in [15], 1.14 (inactive); in assay [16], 0.0903 (inactive); in [17] it was 0.129 (inactive); in [18] it was 1.02. Moreover, the composite z-score is 1.09 (inactive) in [14] and -0.0476 in [19].

As for `CCOC(=O)[C@H]1C/C=C/C[C@H](C(=O)OCC)C(=O)O[C@H]2[C@@H](OC)O[C@H](CO)[C@@H](OC(=O)Nc3ccc(Br)cc3)[C@@H]2OC1=O`, the z-score in assay [1] was -4.47; in assay [2] it was -0.34; in assay [3], -5.12; in assay [4], -3.28; in assay [5], -4.16; in assay [6], -3.44. For the same compound, the z-score in [7] is 2.89 (inactive); in assay [8] it was -0.948; in assay [9] it was -1.83; in assay [10], -7.29 (inactive); in [11] it was -6.68; in [12], -1.68 (inactive). The z-score in [13] is -9.26 (active); in assay [15], 0.424 (inactive); in [16], 1.65 (inactive); in assay [17], 1.93 (inactive); in assay [18], -7.26. In addition, the composite z-score is -1.48 (inactive) in assay [14] and 0.0223 in [19].
